Key:
Settings in all cases: concentration: 1 μM, replicates: in singlicate; n = 1
TIE2 = test system: T1, TIE2
T1 construct: gene TEK

TLK1 = test system: TLK1
TLK2 = test system: TLK2
TNIK = test system: TNIK
TNK1 = test system: TNK1
TNK2 = test system: TNK2
TNNI3K = test system: TNNI3K
TRKA = test system: T2, TRKA
T2 construct: gene NTRK1

TRKB = test system: TRKB
TRKC = test system: T3, TRKC
T3 construct: gene NTRK3

TRPM6 = test system: TRPM6
TSSK1B = test system: TSSK1B
TSSK3 = test system: TSSK3
TTK = test system: TTK
TXK = test system: TXK
[1] = test system: TYK2(JH1domain-catalytic)
[2] = test system: TYK2(JH2domain-pseudokinase)
TYRO3 = test system: TYRO3
ULK1 = test system: ULK1
ULK2 = test system: ULK2
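Note: KINOMEscan kinase panel screen.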

Structure (SMILES) | %Inh (TIE2) [%] | %Inh (TLK1) [%] | %Inh (TLK2) [%] | %Inh (TNIK) [%] | %Inh (TNK1) [%] | %Inh (TNK2) [%] | %Inh (TNNI3K) [%] | %Inh (TRKA) [%] | %Inh (TRKB) [%] | %Inh (TRKC) [%] | %Inh (TRPM6) [%] | %Inh (TSSK1B) [%] | %Inh (TSSK3) [%] | %Inh (TTK) [%] | %Inh (TXK) [%] | %Inh [1] [%] | %Inh [2] [%] | %Inh (TYRO3) [%] | %Inh (ULK1) [%] | %Inh (ULK2) [%]
Cc1cc(Nc2nc(-c3cccc(C)n3)nc3ccccc23)ccn1 [GW872411] | 13 | 0 | 15 | 13 | 25 | 0 | 0 | 0 | 0 | 0 | 0 | 0 | 0 | 0 | 0 | 0 | 1 | 0 | 4 | 0
COc1ccc(Nc2nccc(N3CCC(NS(=O)(=O)c4ccc(NC(C)=O)cc4)C3)n2)cc1 (stereo not drawn) [GSK1379729] | 8 | 0 | 0 | 0 | 18 | 12 | 100 | 65 | 0 | 19 | 0 | 0 | 21 | 7 | 35 | 93.8 | 0 | 23 | 26 | 0
CC(C)(C)c1ccc(C(=O)Nc2cn3cc(-c4ccccc4)ccc3n2)cc1 | 0 | 8 | 0 | 18 | 0 | 6 | 6 | 0 | 7 | 3 | 0 | 0 | 8 | 0 | 9 | 0 | 6 | 5 | 0 | 49
O=C(NCc1cccs1)c1cc(C(=O)c2c(Cl)cccc2Cl)c[nH]1 [GW823670] | 2 | 0 | 0 | 5 | 26 | 0 | 0 | 0 | 0 | 0 | 0 | 18 | 0 | 9 | 0 | 1 | 0 | 0 | 0 | 29
COC(=O)c1c(-c2ccccc2)c2cc(Br)ccc2c(=O)n1Cc1ccc(NC(=O)CCC(=O)O)cc1 | 0 | 19 | 0 | 0 | 17 | 0 | 0 | 0 | 0 | 35 | 0 | 0 | 0 | 9 | 39 | 4 | 0 | 0 | 8 | 11
Nc1n[nH]c2ncc(-c3ccccc3)cc12 [SB-517081] | 0 | 0 | 2 | 1 | 0 | 21 | 12 | 17 | 37 | 31 | 21 | 16 | 4 | 33 | 0 | 45 | 92.7 | 0 | 3 | 0
Cc1nnc(-c2ccc3ncn(-c4ccc(S(C)=O)cc4)c3c2)o1 (stereo not drawn) | 11 | 23 | 0 | 11 | 4 | 0 | 7 | 0 | 0 | 0 | 0 | 0 | 6 | 0 | 5 | 0 | 2 | 12 | 0 | 0
CCc1ccc(-c2ccc3c(c2)-c2nn(C)cc2S(=O)(=O)N3C)cc1 | 0 | 35 | 0 | 38 | 14 | 0 | 0 | 0 | 0 | 0 | 0 | 0 | 0 | 0 | 0 | 0 | 0 | 0 | 0 | 0
Cc1nn2c(=O)cc(N3CCOCC3)nc2n1Cc1cccc(Cl)c1Cl [GSK2342769] | 0 | 0 | 0 | 0 | 0 | 16 | 5 | 0 | 0 | 4 | 0 | 0 | 6 | 0 | 13 | 10 | 4 | 0 | 17 | 0
COc1cc2ncn(-c3cc(OCc4ccncc4)c(C(N)=O)s3)c2cc1OC [GSK336313] | 7 | 0 | 0 | 13 | 0 | 5 | 0 | 0 | 0 | 0 | 24 | 0 | 11 | 0 | 6 | 3 | 13 | 0 | 16 | 0
Cc1ccc(Oc2ccc(Nc3ncnc4cc[nH]c34)cc2C)cn1 | 13 | 6 | 12 | 0 | 0 | 12 | 3 | 42 | 14 | 17 | 0 | 5 | 0 | 31 | 6 | 22 | 15 | 3 | 11 | 0
Cc1nc(N(C)[C@H]2CN(C(=O)CC#N)CC[C@H]2C)c2cc[nH]c2n1 | 3 | 3 | 7 | 0 | 3 | 11 | 0 | 17 | 0 | 0 | 0 | 0 | 0 | 19 | 8 | 15 | 0 | 18 | 0 | 8
CCn1c(-c2nonc2N)nc2ccccc21 [SB-693162/GW549034] | 0 | 5 | 0 | 0 | 0 | 0 | 0 | 20 | 43 | 15 | 0 | 0 | 0 | 29 | 12 | 0 | 25 | 0 | 40 | 31
Nc1ncnc2c1ncn2-c1ccc(Cl)cc1 [AH2635] | 0 | 0 | 0 | 0 | 0 | 0 | 0 | 14 | 0 | 16 | 44 | 0 | 16 | 0 | 5 | 25 | 39 | 0 | 0 | 0
Cc1nnc(-c2ccc(C)c(-c3ccc(C(=O)O)cc3)c2)o1 [GW608005] | 0 | 0 | 0 | 0 | 0 | 0 | 0 | 0 | 20 | 0 | 1 | 10 | 0 | 12 | 0 | 15 | 8 | 0 | 8 | 0
COc1ccc(-c2coc3ccc(-c4nnc(SCc5cccc(C#N)c5)o4)cc23)cc1 | 5 | 25 | 0 | 21 | 10 | 0 | 20 | 17 | 0 | 3 | 0 | 0 | 0 | 6 | 2 | 10 | 0 | 0 | 0 | 5
C[C@@H]1CC[C@H](C(=O)NC2CCCCC2)CN1c1cc(-c2ccc3c(N)n[nH]c3c2)nc(N)n1 [GSK2291363] | 0 | 5 | 0 | 8 | 0 | 18 | 5 | 9 | 0 | 0 | 16 | 31 | 31 | 16 | 6 | 0 | 23 | 0 | 6 | 0
CCC(=O)c1c(-c2ccccc2)c2cc(Cl)ccc2c(=O)n1Cc1cc(C(=O)NC2CC2)n(C)n1 | 0 | 8 | 0 | 0 | 0 | 0 | 0 | 0 | 0 | 7 | 0 | 0 | 0 | 15 | 24 | 8 | 1 | 0 | 0 | 6
Cl.NS(=O)(=O)c1cccc(Nc2cc(-c3ccc(F)cc3)n[nH]2)c1 [GW824645] | 2 | 0 | 0 | 45 | 0 | 0 | 0 | 40 | 44 | 31 | 0 | 0 | 0 | 0 | 0 | 0 | 9 | 0 | 15 | 47
O=C(Nc1n[nH]c2cc(-c3ccccc3F)ccc12)C1CC1 [SB-733371] | 26 | 2 | 0 | 76 | 0 | 0 | 0 | 53 | 0 | 19 | 0 | 0 | 0 | 0 | 12 | 0 | 0 | 0 | 2 | 8
O=C(Nc1ccc2c(c1)OCO2)NC1CCN(c2ccnc(NCc3ccc(F)cc3)n2)CC1 [GSK1379859] | 0 | 0 | 0 | 0 | 0 | 7 | 1 | 0 | 15 | 6 | 47 | 0 | 12 | 0 | 0 | 0 | 0 | 0 | 12 | 0
